Records with an inconclusive call do not appear. Active and inactive are the calls of the source. Unless noted, calls follow the shape of the dose curve; as a rule, active = well fitted curve in the direction sought with a large enough effect in the repeat runs; inconclusive = weak or mixed curves; inactive = no such curve, though single readings can be large; an effect the other way counts as inactive or inconclusive.
Key:
[1] = qHTS assay to identify small molecule antagonists of the estrogen related receptor (ERR) signaling pathway from Tox21 library - cell viability counter screen (AID 1224834); also: nearly all actives have a fitted effect of over 30% in size
Summary of the method: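 Seeded ERR cells were rested 6 h at 37 C/5% CO2 before compounds, positive and negative controls or DMSO were added. Incubation continued for 17.5 h, and viability was then quantified by CellTiter-Fluor fluorescence.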

[2] = target: Luciferin 4-monooxygenase (Photinus pyralis) (UniProt P08659); assay: qHTS assay to identify small molecule inhibitors of firefly luciferase (AID 1224835); also: nearly all actives have a fitted effect of over 25% in size
Summary of the method: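 Quantitative HTS format; KM concentrations of both substrates. Purified P. pyralis FLuc activity quantified from luminescence images.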

[3] = qHTS assay to identify small molecule agonists of the constitutive androstane receptor (CAR) signaling pathway - cell viability counter screen (AID 1224836); also: nearly all actives have a fitted effect of over 45% in size
Summary of the method: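 Compound titrations (15 concentrations) went onto HepG2-CYP2B6-hCAR cells 4 h after seeding, alongside PK11195 at a final 0.75 uM; a 23 h, 37 C/5% CO2 incubation preceded CellTiter-Fluor viability measurement.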

[4] = qHTS assay to identify small molecule antagonists of the constitutive androstane receptor (CAR) signaling pathway - cell viability counter screen (AID 1224837); also: nearly all actives have a fitted effect of over 45% in size
Summary of the method: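 To flag cytotoxic false antagonists, HepG2 hCAR/CYP2B6-2.2kb cells were treated 23 hr with 15-concentration compound series and 50 nM CITCO at 37 C/5% CO2; CellTiter-Fluor fluorescence was the measured end point.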

[5] = target: Nuclear receptor subfamily 1 group I member 3 (Homo sapiens) (UniProt Q14994); assay: qHTS assay to identify small molecule antagonists of the constitutive androstane receptor (CAR) signaling pathway (AID 1224838);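 also: HepG2 cells stably expressing hCAR with CYP2B6 luciferase reporter stimulated by CITCO; nearly all actives have a fitted effect of over 40% in size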
Summary of the method: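 Human hepatoma HepG2 cells expressing hCAR and a CYP2B6 promoter (2.2 kb) luciferase construct; compound titration (15 points) with 50 nM CITCO final, 24 h at 37 C/5% CO2; luminescence via ONE-Glo after 30 min at room temperature.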

[6] = target: Nuclear receptor subfamily 1 group I member 3 (Homo sapiens) (UniProt Q14994); assay: qHTS assay to identify small molecule agonists of the constitutive androstane receptor (CAR) signaling pathway (AID 1224839);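 also: HepG2 cells stably carrying human CAR and a CYP2B6 luciferase reporter; nearly all actives have a fitted effect of over 15% in size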
Summary of the method: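 In this screen, CAR-driven CYP2B6 promoter activity is measured by luminescence in HepG2-CYP2B6-hCAR cells after 24 h with test compounds and 0.75 uM PK11195 (final concentration).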

[7] = qHTS assay to identify small molecule antagonists of the estrogen related receptor signaling pathway with the pleiotropic PPARgamma coactivator (PGC) from Tox21 10K library - cell viability counter screen (AID 1224840; active = well fitted cell-killing curve with a large enough effect in the repeat runs, not every such curve was filed as active; also: nearly all actives have a fitted effect of over 40% in size)
Summary of the method: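 Seeded PGC/ERR cells (2,000/well, 6 h, 37 C/5% CO2) get compound by pin tool; 17.5 h incubation at 37 C; CellTiter-Fluor added, 30 min, fluorescence measured.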

[8] = qHTS assay to identify small molecule antagonists of the estrogen related receptor signaling pathway with the pleiotropic PPARgamma coactivator (PGC) from Tox21 10K library (AID 1224841; call rule not given here; also: actives are mostly falling curves and most rising ones were filed inactive; nearly all actives have a fitted effect of over 50% in size)
Summary of the method: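 Test chemicals dissolved in DMSO were applied to pre-incubated (6 h) PGC/ERR cells at 2,000 cells/well for an 18 h, 37 C treatment; reporter luminescence was then read using One-Glo.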

[9] = qHTS assay to identify small molecule agonists of the estrogen related receptor signaling pathway with the pleiotropic PPARgamma coactivator (PGC) from Tox21 10K library (AID 1224842); also: nearly all actives have a fitted effect of over 15% in size
Summary of the method: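 PGC/ERR reporter cells (NTP line) were seeded 2,000 per well, rested 6 h at 37 C/5% CO2, then pin-dosed with compounds in DMSO for 18 h at 37 C; luciferase read by One-Glo luminescence after 30 min at room temperature.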

[10] = target: Thyrotropin receptor (Homo sapiens) (UniProt P16473); assay: qHTS assay to identify small molecule agonists of the thyroid stimulating hormone receptor (TSHR) signaling pathway (AID 1224843; calls by dose curve; also: nearly all actives have a fitted effect of over 45% in size)
Summary of the method: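 Compounds are titrated over 15 concentrations, in triplicate, onto TSHR-HEK293 cells seeded at 800/well. Plates sit 30 min at room temperature before cAMP-d2 and anti-cAMP cryptate are added; signal is read after a further hour.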

[11] = qHTS assay to identify small molecule agonists of the hypoxia (HIF-1) signaling pathway - cell viability counter screen (AID 1224844; calls by dose curve; also: nearly all actives have a fitted effect of over 50% in size)
Summary of the method: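 HRE-bla ME-180; 0.5% dFBS; cpd 17 h, 37C, 5% CO2; CellTiter-Glo lum., 30 min RT, post-FRET read, same wells.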

[12] = qHTS assay to identify small molecule agonists of H2AX (AID 1224845; active = well fitted activation curve with a large enough effect in the signal ratio in the repeat runs, not every such curve was filed as active; the % refers to the signal ratio)
Summary of the method: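 Wild-type CHO-K1 cells plated overnight, then exposed 3 hr at 37C to compounds at 15 concentrations (0.76% DMSO). Lysed, then HTRF anti-pH2AX(S139)-cryptate/anti-H2AX-d2 detection after 24 hr at room temperature; emissions 665 and 620 nm.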

[13] = qHTS assay to identify small molecule agonists of the hypoxia (HIF-1) signaling pathway (AID 1224846; active = well fitted activation curve with a large enough effect in the signal ratio in the repeat runs, not every such curve was filed as active; the % refers to the signal ratio)
Summary of the method: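 Reporter induction in HRE-bla ME-180 cells is taken as agonism: cells sit 5 hrs after plating, receive compounds or DMSO only, incubate 17 hrs at 37C under 5% CO2, and are loaded with CCF4-AM for beta-lactamase FRET measurement.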

[14] = qHTS assay to identify small molecule agonists of H2AX - cell viability counter screen (AID 1224847; calls by dose curve; also: top concentration of the series differs between compounds; nearly all actives have a fitted effect of over 30% in size)
Summary of the method: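 Read-out: CellTiter-Glo luminescence, 30 min RT. Cells: wild-type CHO-K1, 1000/well, 10% FBS, plated overnight at 37C. Treatment: 15 concentrations, 3 hr, 37C, 0.76% DMSO.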

[15] = qHTS assay to identify small molecule agonists of the estrogen related receptor (ERR) signaling pathway from Tox21 library (AID 1224849; calls by dose curve; also: nearly all actives have a fitted effect of over 15% in size); conditions: ERR reporter cell line, ONE-Glo luciferase, 18 h; at 92.4 µM (top of the series) unless noted
Summary of the method: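 Tox21 compounds tested for ERR agonism in an NTP reporter cell line: 18 h treatment at 37 C, then ONE-Glo luminescence.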

[16] = qHTS RealTime-Glo MT Cell Viability Assay in HepG2 cells - 24 hour (AID 1224867); also: nearly all actives have a fitted effect of over 50% in size
Summary of the method: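 Cell number in HepG2 cultures estimated from NanoLuc luminescence generated by metabolic reduction of a prosubstrate by living cells. The homogeneous, nonlytic format allowed repeated reads at 0, 8, 16, 24, 32 and 40 h of compound exposure.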

[17] = qHTS RealTime-Glo MT Cell Viability Assay in HEK293 cells - 32 hour (AID 1224868); also: top concentration of the series differs between compounds; nearly all actives have a fitted effect of over 50% in size
Summary of the method: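 Homogeneous bioluminescent viability format in HEK293 cells (600 cells/well). Following 5 h at 37 C/5% CO2, 23 nL compound was pintooled; the signal was measured repeatedly during 40 h incubation.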

[18] = A CellTox Green Cytotoxicity Assay to monitor cytotoxicity in HEK293 cells - 0 hour (AID 1224869); also: nearly all actives have a fitted effect of over 50% in size
Summary of the method: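 Tox21 screen in HEK293: membrane-impermeant cyanine dye fluoresces on binding dead-cell DNA; compound pinned 5 h post-seeding, plates held at 37 C, signal read repeatedly through 40 h.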

[19] = qHTS RealTime-Glo MT Cell Viability Assay in HepG2 cells - 40 hour (AID 1224870); also: nearly all actives have a fitted effect of over 50% in size
Summary of the method: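 HepG2 cells mixed with RealTime-Glo MT reagents (NanoLuc plus cell-permeant prosubstrate) were seeded at 600 cells/well, incubated 5 h at 37 C/5% CO2, then pinned with compounds in DMSO; nonlytic luminescence tracked viability during 40 h treatment.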

[20] = qHTS assay to identify small molecule antagonists of the estrogen related receptor (ERR) signaling pathway from Tox21 library (AID 1224848); also: nearly all actives have a fitted effect of over 50% in size
Summary of the method: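 First, 2,000 ERR cells per well were plated and held 6 h at 37 C/5% CO2. Next, compounds in DMSO were pinned in and left 18 h at 37 C. Finally, ONE-Glo was added and luminescence read after 30 min at room temperature.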
% is scaled to controls: 0 for no effect and ±100 for the full control effect.

Chain of Thyrotropin receptor (Homo sapiens) (P16473 whole entry, looked up): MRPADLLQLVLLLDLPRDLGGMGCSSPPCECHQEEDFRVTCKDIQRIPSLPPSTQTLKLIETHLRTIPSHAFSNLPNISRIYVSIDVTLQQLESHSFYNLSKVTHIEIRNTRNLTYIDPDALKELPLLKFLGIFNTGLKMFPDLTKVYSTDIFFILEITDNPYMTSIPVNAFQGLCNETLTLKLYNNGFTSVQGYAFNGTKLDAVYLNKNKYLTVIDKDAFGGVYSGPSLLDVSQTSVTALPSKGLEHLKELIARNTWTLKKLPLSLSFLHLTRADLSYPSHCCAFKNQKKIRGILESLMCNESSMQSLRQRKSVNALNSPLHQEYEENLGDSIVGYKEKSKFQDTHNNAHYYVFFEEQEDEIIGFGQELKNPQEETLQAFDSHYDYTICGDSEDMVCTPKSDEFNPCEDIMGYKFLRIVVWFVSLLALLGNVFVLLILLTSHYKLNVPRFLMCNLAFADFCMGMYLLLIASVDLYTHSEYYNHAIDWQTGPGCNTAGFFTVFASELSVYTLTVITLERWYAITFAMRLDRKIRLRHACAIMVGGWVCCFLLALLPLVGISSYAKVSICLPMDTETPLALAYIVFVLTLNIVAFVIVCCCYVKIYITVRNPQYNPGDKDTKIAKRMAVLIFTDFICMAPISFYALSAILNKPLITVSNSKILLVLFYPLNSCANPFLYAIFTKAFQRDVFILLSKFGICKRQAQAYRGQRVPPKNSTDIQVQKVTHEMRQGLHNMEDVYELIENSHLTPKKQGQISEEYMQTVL
Chain of Luciferin 4-monooxygenase (Photinus pyralis) (P08659 whole entry, looked up): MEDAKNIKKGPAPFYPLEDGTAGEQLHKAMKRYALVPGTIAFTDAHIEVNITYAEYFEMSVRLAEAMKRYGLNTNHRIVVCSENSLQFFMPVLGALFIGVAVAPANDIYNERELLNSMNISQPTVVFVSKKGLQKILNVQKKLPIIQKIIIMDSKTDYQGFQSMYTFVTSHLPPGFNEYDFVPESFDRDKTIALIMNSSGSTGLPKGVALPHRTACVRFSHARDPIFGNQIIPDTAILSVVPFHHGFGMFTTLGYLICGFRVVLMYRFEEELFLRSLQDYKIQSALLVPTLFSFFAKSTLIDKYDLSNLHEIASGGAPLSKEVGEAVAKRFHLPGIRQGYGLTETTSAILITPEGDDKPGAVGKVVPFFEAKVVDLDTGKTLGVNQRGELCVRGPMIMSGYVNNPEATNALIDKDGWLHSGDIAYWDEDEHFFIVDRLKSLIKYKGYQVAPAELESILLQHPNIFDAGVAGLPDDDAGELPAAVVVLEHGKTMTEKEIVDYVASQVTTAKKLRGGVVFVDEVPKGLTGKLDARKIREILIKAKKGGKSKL
Chain of Nuclear receptor subfamily 1 group I member 3 (Homo sapiens) (Q14994 whole entry, looked up): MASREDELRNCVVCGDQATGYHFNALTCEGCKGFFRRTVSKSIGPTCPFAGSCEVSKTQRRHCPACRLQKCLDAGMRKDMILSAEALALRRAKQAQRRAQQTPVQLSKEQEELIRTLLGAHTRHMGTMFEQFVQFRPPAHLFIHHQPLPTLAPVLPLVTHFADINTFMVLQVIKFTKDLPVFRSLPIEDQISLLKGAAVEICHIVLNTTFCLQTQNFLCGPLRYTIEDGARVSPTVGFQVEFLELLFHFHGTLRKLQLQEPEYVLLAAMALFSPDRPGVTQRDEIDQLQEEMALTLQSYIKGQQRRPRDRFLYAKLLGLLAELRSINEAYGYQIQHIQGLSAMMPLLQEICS

CO[C@H]1O[C@H](CO)[C@@H](O)[C@H](O)[C@H]1O
inactive: Potency [1] | Potency [2] | Potency [3] | Potency [4] | Potency [5] | Potency [6] | Potency [7] | Potency [8] | Potency [9] | Potency [10] | Potency [11] | Potency [12] | outcome [13] | Potency [14] | activity change, positive = activation [15] 10.5% | Potency [16] | Potency [17] | Potency [18] | Potency [19]

CC(C)OCC1CO1 (centres undefined)
inactive: Potency [1] | Potency [2] | Potency [3] | Potency [4] | Potency [5] | Potency [6] | Potency [7] | Potency [8] | Potency [9] | Potency [11] | Potency [12] | outcome [13] | Potency [14] | Potency [20] | activity change, positive = activation [15] -0.395% | Potency [16] | Potency [17] | Potency [18] | Potency [19]

Oc1cc(O)c(Cl)cc1Cl
inactive: Potency [1] | Potency [2] | Potency [3] | Potency [4] | Potency [5] | Potency [6] | Potency [7] | Potency [8] | Potency [9] | Potency [10] | Potency [11] | Potency [14] | Potency [20] | activity change, positive = activation [15] -14.1% | Potency [16] | Potency [17] | Potency [19]

C[N+]1(C)CCC(=C(c2ccccc2)c2ccccc2)CC1
inactive: Potency [1] | Potency [2] | Potency [3] | Potency [4] | Potency [5] | Potency [6] | Potency [7] | Potency [8] | Potency [9] | Potency [10] | Potency [11] | Potency [12] | Potency [14] | activity change, positive = activation [15] -2% [at 42.5 µM] | Potency [16] | Potency [17] | Potency [18] | Potency [19]

CC(=O)Nc1ccccc1C
inactive: Potency [1] | Potency [2] | Potency [3] | Potency [4] | Potency [5] | Potency [6] | Potency [7] | Potency [8] | Potency [9] | Potency [10] | Potency [11] | Potency [12] | outcome [13] | Potency [14] | Potency [20] | activity change, positive = activation [15] -0.329% | Potency [16] | Potency [17] | Potency [18] | Potency [19]

CCOC(=O)c1ccccc1OC
inactive: Potency [1] | Potency [2] | Potency [3] | Potency [4] | Potency [5] | Potency [6] | Potency [7] | Potency [8] | Potency [9] | Potency [10] | Potency [11] | Potency [12] | Potency [14] | Potency [20] | activity change, positive = activation [15] -0.575% | Potency [16] | Potency [18] | Potency [19]

CCCOc1ccc(S(=O)(=O)N2CCN(CC)CC2)cc1-c1nc2c(CC)n(Cc3ccccn3)nc2c(=O)[nH]1
inactive: Potency [1] | Potency [2] | Potency [3] | Potency [4] | Potency [5] | Potency [6] | Potency [7] | Potency [8] | Potency [9] | Potency [10] | Potency [11] | Potency [12] | outcome [13] | Potency [14] | activity change, positive = activation [15] -21.4% | Potency [16] | Potency [18] | Potency [19]
